The whole screen tested about 290,000 compounds, of which about 260 (0.09%) were called active. No stated cut-off is given here; in the data, active means inhibition above about 50%; inactive means the rest. What follows is part of a selection rich in actives, with near analogues and random picks from the rest. Entries with a potency or affinity are not part of this list.
Each compound was assayed against Kappa-type opioid receptor (Homo sapiens) (UniProt P41145) (assay: kappa opioid receptor blockers – cell-based, luminescence, uHTS (AID 1778)). Conditions: KOR beta-arrestin recruitment, antagonist mode, hits give high values; at 10 µM unless noted.
Kappa-type opioid receptor (Homo sapiens), sequence (P41145 whole entry, looked up): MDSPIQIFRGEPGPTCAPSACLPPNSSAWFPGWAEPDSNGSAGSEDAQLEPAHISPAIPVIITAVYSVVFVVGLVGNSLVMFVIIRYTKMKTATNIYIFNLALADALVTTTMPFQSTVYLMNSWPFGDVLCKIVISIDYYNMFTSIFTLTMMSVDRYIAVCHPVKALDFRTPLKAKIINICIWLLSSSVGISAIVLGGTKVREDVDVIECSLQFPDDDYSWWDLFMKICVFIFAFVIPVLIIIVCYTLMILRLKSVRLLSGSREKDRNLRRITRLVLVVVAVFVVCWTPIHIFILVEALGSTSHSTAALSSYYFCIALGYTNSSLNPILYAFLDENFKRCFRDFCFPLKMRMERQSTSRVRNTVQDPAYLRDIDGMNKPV

| Compound | inhibition |
| --- | --- |
| COc1ccc(OC)c2c1C(=O)c1ccccc1C2=O | -4.5% (inactive) |
| CCOc1ccc(C(=O)Nc2ccc3c(c2)OCCO3)cc1 | -31.1% (inactive) |
| O=C1C(Cl)=C(Nc2ccccc2)C(=O)c2ccccc21 | 15.5% (inactive) |
| Cc1ccc(SC[C@H](CC(C)C)N2CCN(C)CCC2=O)cc1 | 30.9% (inactive) |
| Cc1ccc(C(=O)Nc2ccccc2Sc2ccccc2)cc1 | 5.8% (inactive) |
| CCOc1ccc(-c2nc(C#N)c(NCC3CCCO3)o2)cc1 (stereo not drawn) | 10.1% (inactive) |
| CC1CN(C(=S)SCC(=O)c2ccc(Cl)cc2)CC(C)O1 (stereo not drawn) | 21.8% (inactive) |
| COc1cc(CNS(=O)(=O)c2ccc3c(c2)CC(C)N3C(=O)C2CCC2)cc(OC)c1OC (stereo not drawn) | -10.7% (inactive) |
| CCOCCCNC(=O)C(c1ccc(C)cc1)N(Cc1ccc2c(c1)OCO2)C(=O)CNC(C)=O (stereo not drawn) | -0.2% (inactive) |
| CC(C)Cc1nc2oc3c(Cl)ncnc3c2c2c1CCC2 | 32.2% (inactive) |
| CC(C)Cn1c(C(C)NC(=O)Cc2ccccc2)nc2ccccc21 (stereo not drawn) | -13.7% (inactive) |
| COc1ccc(N(CC(=O)Nc2ccc(S(=O)(=O)N3CCOCC3)cc2)S(=O)(=O)c2ccc(F)cc2)cc1 | 28.3% (inactive) |
| Cc1cccc(NS(=O)(=O)c2ccccc2)n1 | 12.4% (inactive) |
| c1coc(CN=C2NC(=NCc3ccco3)c3ccccc32)c1 | -31.2% (inactive) |
| CCCN(CCC)S(=O)(=O)c1ccc(C(=O)Nc2nnc(-c3cc(OC)cc(OC)c3)o2)cc1 | -91.7% (inactive) |
| CCc1nnc(NC(=O)c2ccc3ccccc3n2)s1 | 0.1% (inactive) |
| CC1(C)CC(=O)C(/C=N/c2ccccn2)=C(O)C1 | 40.5% (inactive) |
| COC(=O)c1c(NC(=O)CN2CCN(c3ncccn3)CC2)sc(C(N)=O)c1C | -4.1% (inactive) |
| CCOC(=O)N1CCN(c2cc(NCCC(=O)O)c3c4c(onc24)-c2ccccc2C3=O)CC1 | -32.6% (inactive) |
| CCOC(=O)C(C(C)C)C(N)Cc1ccc(F)cc1 (stereo not drawn) | -13.5% (inactive) |
| Cc1cc(C(c2ccc(C)o2)c2ccc(C)o2)c(O)c([N+](=O)[O-])c1 | -22.8% (inactive) |
| CC(C)C(=O)NNC(=O)c1ccccn1 | 13.4% (inactive) |
| COc1ccc(N=Nc2nc(-c3ccccc3)c(-c3ccccc3)[nH]2)cc1 | 28.4% (inactive) |
| COC(=O)c1sccc1S(=O)(=O)Nc1ccc(Cl)cc1 | 23.4% (inactive) |

| Compound | inhibition |
| --- | --- |
| Oc1c(N=Nc2ccc(F)cc2)ccc2ccccc12 | 7.2% [at 20 µM] (inactive) |
| CC(NC(=O)Cn1cc(C(F)(F)F)ccc1=O)c1ccc(F)cc1 (stereo not drawn) | -19.7% (inactive) |
| O=C(Cn1c(=O)c2cccn2c2cccnc21)NCCCN1CCN(c2ccc(F)cc2)CC1 | -19.4% (inactive) |
| O=C(NC1CC2CCCC(C1)N2Cc1ccccc1)c1cccc(F)c1 (stereo not drawn) | 34.5% (inactive) |
| COc1ccc(C(c2nnnn2C2CCCC2)N2CCC(C)CC2)cc1 (stereo not drawn) | -3% (inactive) |
| CCOc1ccc2nc(N3C(=O)/C(=C/c4ccccc4)NC3=S)sc2c1 | 13.6% (inactive) |
| CCCc1nc2sc3c(=O)[nH]cnc3c2c2c1CCCC2 | -21.3% (inactive) |
| Cc1csc(SCC(=O)NC(=O)C2CCCCC2)n1 | -17.4% (inactive) |
| CCOC(=O)c1cnn(-c2nc3sc4c(c3c(=O)[nH]2)CCCC4)c1N | 75% (active) |
| O=C(O)CCCc1c(-[n+]2ccccc2)[nH]c2ccccc12 | 5.9% (inactive) |
| CCOc1cc(/C=C2\SC(=S)N(Nc3ccccc3)C2=O)ccc1O | 9% (inactive) |
| N#CCCN(NC1=NS(=O)(=O)c2ccccc21)C(=O)c1ccccc1Br | 8.1% (inactive) |
| Cc1cc(C)cc(N2C(N)=NC(N)=NC2c2ccccc2F)c1 (stereo not drawn) | 1.5% (inactive) |
| Cc1ccc(C(=O)O)cc1-n1c(=O)n(Cc2ccccc2)c(=O)c2[nH]cnc21 | -9.2% (inactive) |
| C/C(=N\NC(=O)c1nnn(-c2nonc2N)c1-c1ccc2c(c1)OCO2)c1cccs1 | -7.9% (inactive) |
| CCCN1C(=O)/C(=C\C=C2/Sc3ccccc3N2CCO)SC1=S | 17.8% (inactive) |
| Oc1ccc(N=Nc2ccc3c(c2)OCO3)c2ccccc12 | 85.1% (active) |
| Cc1[nH]c2ccccc2c1/C=N/n1cnnc1 | -34.7% (inactive) |
| CC(/C=N/n1c(-c2ccc(Cl)cc2)n[nH]c1=S)=C\c1ccco1 | -13.3% (inactive) |
| CC(C)(C)C1CCc2c(sc(NC(=O)c3cccs3)c2C(N)=O)C1 (stereo not drawn) | -55.5% (inactive) |
| N#CC(C#N)=C1C=CC=CN1/C(=C\c1ccccc1)C(=O)c1cccs1 | -1% (inactive) |
| Oc1csc(Cc2nc(-c3ccc(-c4ccccc4)cc3)cs2)n1 | 3.4% (inactive) |
| Cc1cccc(N2CCCn3c2nc2c3c(=O)n(CCN3CCOCC3)c(=O)n2C)c1 | -4% (inactive) |
| COc1c(F)c(F)c(C(=O)O)c(Nc2ccccc2)c1F | 4.7% (inactive) |

| Compound | inhibition |
| --- | --- |
| NNC(=O)c1ccc(CSc2cccc3cccnc23)cc1 | -21.6% (inactive) |
| C/C(=N\Nc1nc(Cl)c(Cl)cc1Cl)c1ccc(S(=O)(=O)NCc2ccco2)cc1 | -56.4% (inactive) |
| N#CC1=C(N)Oc2n[nH]c(-c3ccccc3)c2C1c1cccc(OC(=O)N2CCOCC2)c1 (stereo not drawn) | 15.5% (inactive) |
| O=C(Nc1ccccc1)c1ccc(Nc2c([N+](=O)[O-])cc([N+](=O)[O-])c3ccccc23)cc1 | 20.1% (inactive) |
| COc1ccc(C(=O)Nc2ccc(S(=O)(=O)Nc3nccnc3OC)cc2)cc1 | -19% (inactive) |
| CCOc1ccc(/C=C2\SC(=S)N(C(C(=O)O)c3ccccc3)C2=O)cc1OC (stereo not drawn) | 9.7% (inactive) |
| COc1ccc(C[C@H]2CN3C(=NC[C@@H]3Cc3ccc(O)cc3)N2C[C@H](C)NC(=O)c2ccc(C)c(Br)c2)cc1 | 15.3% (inactive) |
| O=C(NCCN1CCOCC1)C(=O)NCc1ccc2c(c1)OCO2 | -60.9% [at 20 µM] (inactive) |
| Cc1ccc2nc(-c3ccccn3)[nH]c2c1 | -33.9% [at 20 µM] (inactive) |
| CC(/C=N\N1CCN(c2ccc(Cl)cc2)CC1)=C\c1ccccc1 | 53.7% (inactive) |
| CC1(C)Cc2c(sc3c4nnnn4c4nnnn4c23)CO1 | 56.4% (active) |
| CN1CCN(C(=O)c2ccc(COc3ccc(Cl)cc3Cl)cc2)CC1 | -29.5% (inactive) |
| Cc1ccc(C)c(N=Nc2ccc(O)c3ncccc23)c1 | 60.4% (active) |
| CCOc1ccc(N2CC(C(=O)Nc3ccncc3)CC2=O)cc1 (stereo not drawn) | 15.6% (inactive) |
| O=C(Sc1cccc2cccnc12)c1ccc(F)cc1 | 73.6% (active) |
| Cc1cc(NS(=O)(=O)c2ccc(NC(=O)c3ccc(Cl)cc3Cl)cc2)no1 | -5.5% (inactive) |
| Nc1cc(S(=O)(=O)Nc2cc(Cl)ccc2Cl)ccc1N1CCOCC1 | 6.9% (inactive) |
| CCOC(=O)c1cnn(-c2nc(C)nc3sc4c(c23)CCC4)c1N | -9.9% (inactive) |
| CCOC(=O)C(CSCC(=O)c1ccc(Br)cc1)NC(=O)OC(C)(C)C (stereo not drawn) | 3.7% (inactive) |
| CCNC(=O)NC(=O)C(C)OC(=O)CCS(=O)(=O)c1ccc(C)cc1 (stereo not drawn) | -30.7% (inactive) |
| Cc1ccc(Cl)cc1NC(=S)Nn1cnnc1 | -13.2% (inactive) |
| CCOc1ccc(C(=O)NC2CC3CCCC(C2)N3CC(C)C)cc1 (stereo not drawn) | -39% (inactive) |
| CC1Oc2ccccc2C=C1/C=N/NC(=O)c1ccncc1 (stereo not drawn) | 22.3% (inactive) |
| COc1ccc(CC(=O)Nc2ccc(OC)nc2)cc1 | 35.7% (inactive) |

| Compound | inhibition |
| --- | --- |
| O=C1/C(=C/c2ccco2)SC(=S)N1c1cccnc1 | -2.4% (inactive) |
| Clc1ccc(SCc2cn3cccnc3n2)cc1 | -15.8% (inactive) |
| O=C1CN(C(=O)COC(=O)CCNS(=O)(=O)c2ccc(Cl)cc2)c2ccccc2N1 | -18.1% (inactive) |
| CNC(=O)COC(=O)c1ccccc1C(=O)c1ccc(Cl)c([N+](=O)[O-])c1 | -7.4% (inactive) |
| O=S(=O)(Nc1ccccc1O)c1cccc2cccnc12 | 9.3% (inactive) |
| Cc1c(C(=O)Nc2ccc3c(c2)OCO3)oc2ccccc12 | -1.2% (inactive) |
| N#Cc1ccc(C(=O)Nc2nnc(-c3cccs3)o2)cc1 | -5.8% (inactive) |
| O=C(N/N=C/c1ccccn1)c1ccc(NC(=O)c2cccc([N+](=O)[O-])c2)cc1 | -28.7% (inactive) |
| O=C(COC(=O)c1c(F)cccc1F)NCCNC(=O)COC(=O)c1c(F)cccc1F | -58.8% (inactive) |
| Oc1c(/C=N/c2ccccn2)sc2ccccc12 | -1.9% (inactive) |
| Cc1ccccc1Cn1cc(NC(=O)CCCn2nc([N+](=O)[O-])cc2C)cn1 | 16.3% (inactive) |
| O=C(NNC1=Nc2ccccc2SC1)c1ccccc1F | 10.4% (inactive) |
| Cn1cccc1CNC(=S)Nc1ccccc1Cl | 28.1% (inactive) |
| FC(F)(F)c1cnc(N2CCCN(C(=S)Nc3ccccc3)CC2)c(Cl)c1 | -20.9% (inactive) |
| CN1C(=CC=C2C=C(I)C(=O)C(I)=C2)C(C)(C)c2ccccc21 | 68.2% (active) |
| COc1ccccc1/C=N/N1C(=O)c2cccc3cccc(c23)C1=O | -44.5% (inactive) |
| O=C(O)c1ccc(Nc2cc(Cl)c3nonc3c2[N+](=O)[O-])cc1 | 27.4% (inactive) |
| O=C(CSc1nnc(NC(=O)c2ccc(F)cc2)s1)NCc1ccco1 | 22.3% (inactive) |
| CCC(=O)Nc1ccc(NC(=O)c2cccc3ccccc23)cc1 | -36.8% [at 20 µM] (inactive) |
| CC(=O)N1CCc2cc(S(=O)(=O)NC(Cc3ccccc3)C(=O)NCCN3CCCCC3C)ccc21 (stereo not drawn) | 15% (inactive) |
| C/C=C(/C)C(=O)O[C@@H]1c2cc3c(c(OC)c2-c2c(cc(OC)c(OC)c2OC)[C@@H](OC(C)=O)[C@@H](C)[C@H]1C)OCO3 | 10.7% (inactive) |
